Consider 31 compounds from PubChem BioAssay AID488911 (Broad Institute, 2010).

Potency and affinity values are given separately. Activity calls are given as the source filed them.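 The calls were made as follows: active = falling signal whose fitted half-effect dose is at or below ten times the top valid dose; inconclusive = flat fit showing a moderate drop, or a poor fit; inactive = the rest.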

The assay in a line: mammalian cell toxicity in NIH-3T3 fibroblasts, dose response, cytotoxicity control for antifungal resistance reversal project, Alamar Blue, dry powder, set 2 (AID 488911). The settings on record: NIH-3T3 viability with fluconazole, 48 h; series mostly up to 26 µM.
Turning to `O=C(c1ccc(Cl)cn1)N1CCN(c2ccnc3cc(Cl)ccc23)CC1`, the result was inactive. As to `Clc1ccc2c(N3CCNCC3)ccnc2c1`, the outcome was inactive. With `O=C(c1ccc(Cl)cc1)N1CCN(c2ccncc2)CC1` the entry was “inactive”; with `O=C(Nc1ccc(Cl)cc1)N1CCN(c2ccnc3cc(Cl)ccc23)CC1`, “inactive”; with `CC(C)CC(=O)N1CCN(c2ccnc3cc(Cl)ccc23)CC1`, “inactive”. For `O=C(C1CCC1)N1CCN(c2ccnc3cc(Cl)ccc23)CC1`, the outcome was inactive.

Take `O=C(c1ccccc1Cl)N1CCN(c2ccnc3cc(Cl)ccc23)CC1`: the outcome was inactive. On to `O=C(c1ccc(Cl)cc1)N1CCN(c2ccccn2)CC1`, for which the result was inactive. Consider `O=C(c1ccc(Cl)cc1)N1CCN(c2ccnc3cc(Cl)ccc23)CC1`, for which the result was inactive.

For the compound `COc1ccc(C(=O)N2CCN(c3ccnc4cc(Cl)ccc34)CC2)cc1`, the result was inactive.

For the compound `COc1cccc2c(N3CCN(C(=O)c4ccc(Cl)cc4)CC3)cc(C)nc12`, the outcome was inactive. With `O=C(c1cccc(Cl)c1)N1CCN(c2ccnc3cc(Cl)ccc23)CC1` the entry was “inactive”; with `O=C(c1ccc(Cl)cc1)N1CCN(c2ccnc3ccc(Cl)cc23)CC1`, “inactive”; with `CC(C)C(=O)N1CCN(c2ccnc3cc(Cl)ccc23)CC1`, “inactive”. In the case of `COc1ccc2c(N3CCN(C(=O)c4ccc(Cl)cc4)CC3)ccnc2c1`, the outcome was inactive. In the case of `O=C(c1ccc(Cl)cc1)N1CCN(c2ccnc3ccccc23)CC1`, the outcome was inactive. With `O=C(c1ccc(Cl)cc1)C1CCN(c2ccnc3cc(Cl)ccc23)CC1` the entry was “inactive”; with `Cc1cc(N2CCN(C(=O)c3ccc(Cl)cc3)CC2)c2ccccc2n1`, “inactive”; with `O=C(c1ccc(Cl)nc1)N1CCN(c2ccnc3cc(Cl)ccc23)CC1`, “inactive”. Consider `Cc1cc(N2CCN(C(=O)c3ccc(Cl)cc3)CC2)c2ccc(F)cc2n1`, for which the result was inactive. With `O=C(C1CCCCC1)N1CCN(c2ccnc3cc(Cl)ccc23)CC1` the entry was “inactive”; with `COCCC(=O)N1CCN(c2ccnc3cc(Cl)ccc23)CC1`, “inactive”.

In the case of `CCCC(=O)N1CCN(c2ccnc3cc(Cl)ccc23)CC1`, the outcome was inactive.

As for `N#Cc1ccc(N2CCN(C(=O)c3ccc(Cl)cc3)CC2)nc1`, the outcome was inactive. With `O=C(c1ccc(Cl)cc1)N1CCCN(c2ccnc3cc(Cl)ccc23)CC1`, the result was inactive. With `O=C(c1ccc(Cl)cc1)N1CCNCC1` the entry was “inactive”; with `O=C(c1ccc(Cl)cc1)N1CCN(c2ncnc3ccccc23)CC1`, “inactive”; with `O=C(C1CCCC1)N1CCN(c2ccnc3cc(Cl)ccc23)CC1`, “inactive”. With `CC1CN(c2ccnc3cc(Cl)ccc23)CCN1C(=O)c1ccc(Cl)cc1` (stereo unspecified) the entry was “inactive”.

For `O=C(c1ccc(Cl)cc1)N1CCN(c2ncnc3nc[nH]c23)CC1`, the outcome was inactive.

Regarding `O=C(c1ccc(F)cc1)N1CCN(c2ccnc3cc(Cl)ccc23)CC1`, the result was inactive.
